This is part of a sample that, as a whole, favours compounds with a hit. Of some 79,000 tested, about 15% had one in any assay. Values without a mark were called inactive. The source made the active and inactive calls. Cut-off read from the data, not from the text of the source: active = growth inhibition above about 70%; inactive = the rest.
Assays:
[1] = NCI Yeast Anticancer Drug Screen. Data for the mec2-1 strain (AID 157); details: S. cerevisiae mec2-1 strain, stronger effect = higher value
In short: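 Each compound was tested on mec2-1 yeast, a strain altered in DNA damage repair or cell cycle control. Growth inhibition is reported relative to vehicle.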

[2] = NCI Yeast Anticancer Drug Screen. Data for the rad14 strain (AID 159);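 note: 0% = growth of vehicle-treated control cultures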; details: S. cerevisiae rad14 strain growth inhibition, stronger effect = higher value
In short: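 Readout: yeast growth inhibition, referenced to vehicle-only cultures. Strain bears a defined alteration in DNA damage repair.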

[3] = NCI Yeast Anticancer Drug Screen. Data for the sgs1 mgt1 strain (AID 161);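 note: 0% = growth of cultures given vehicle only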; details: S. cerevisiae sgs1 mgt1 strain, stronger effect = higher value
In short: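 Test agents were incubated with a DNA-repair-mutant yeast strain. Growth was then read and compared against vehicle-treated controls.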

[4] = NCI Yeast Anticancer Drug Screen. Data for the CLN2oe strain (AID 163);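 note: 0% = growth of vehicle-only control cultures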; details: S. cerevisiae CLN2oe strain, stronger effect = higher value
In short: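 First, the altered yeast strain was treated with each compound; second, its growth was measured; finally, inhibition was derived by comparison with vehicle controls.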

[5] = NCI Yeast Anticancer Drug Screen. Data for the cln2 rad14 strain (AID 165);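 note: 0% = growth equal to vehicle treated cultures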; details: S. cerevisiae cln2 rad14 strain, stronger effect = higher value
In short: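 Test compounds were added to cln2 rad14 yeast cultures; inhibition of growth was then determined by comparison with vehicle treatment.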

[6] = NCI Yeast Anticancer Drug Screen. Data for the bub3 strain (AID 167); details: S. cerevisiae bub3 mutant strain, stronger effect = higher value
In short: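 Part of a panel of yeast mutants defective in DNA damage repair or cell cycle regulation. Each strain is grown with compound, and inhibition is calculated relative to solvent-treated cultures.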

[7] = NCI Yeast Anticancer Drug Screen. Data for the wt2 strain (AID 169);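 note: 0% = growth of vehicle-treated yeast cultures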; details: S. cerevisiae wt2 strain growth inhibition, stronger effect = higher value
In short: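 The panel's yeast strains carry defined changes in DNA repair or cell cycle genes. Each strain is grown with compound, and growth loss is scored relative to vehicle.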

[8] = NCI Yeast Anticancer Drug Screen. Data for the mlh1 strain (AID 171);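 note: 0% = growth of vehicle-treated control cultures of the same strain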; details: S. cerevisiae mlh1 strain growth inhibition, stronger effect = higher value
In short: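 Inhibition values reflect reduced yeast growth in the presence of compound, referenced to vehicle controls, using a strain chosen for its alteration in DNA repair or cell cycle control.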

[9] = NCI Yeast Anticancer Drug Screen. Data for the sgs1 strain (AID 173);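 note: 0% = growth of vehicle-only control cultures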; details: S. cerevisiae sgs1 mutant, stronger effect = higher value
In short: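 Vehicle-treated cultures served as reference for growth inhibition of a yeast strain altered in DNA damage repair or cell cycle control after compound exposure.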

[10] = NCI Yeast Anticancer Drug Screen. Data for the mlh1 rad18 strain (AID 175); details: S. cerevisiae mlh1 rad18 strain growth inhibition, stronger effect = higher value
In short: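 Inhibition values reflect reduced growth of mutant yeast versus vehicle-treated controls following compound exposure; the mutations affect DNA damage repair.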

[11] = NCI Yeast Anticancer Drug Screen. Data for the rad18 strain (AID 177); details: S. cerevisiae rad18 mutant growth inhibition, stronger effect = higher value
In short: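 Steps: expose repair-mutant yeast to compound; measure growth; express as inhibition relative to vehicle control.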

[12] = NCI Yeast Anticancer Drug Screen. Data for the rad52 strain (AID 147);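 note: 0% = growth of vehicle-treated control cultures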; details: S. cerevisiae rad52 mutant growth inhibition, stronger effect = higher value
In short: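 Inhibition of yeast growth, referenced to vehicle controls, was the measured output for a strain with defective DNA damage repair.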

[13] = NCI Yeast Anticancer Drug Screen. Data for the wt1 strain (AID 149);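 note: 0% = growth of vehicle-treated wt1 cultures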; details: S. cerevisiae wt1 strain (SPY 50644) growth inhibition, stronger effect = higher value
In short: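 The wt1 strain was treated with compounds, and growth was compared with vehicle-treated cultures to give inhibition.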

[14] = NCI Yeast Anticancer Drug Screen. Data for the rad50EPP+ strain (AID 151);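 note: 0% = growth of vehicle-treated control cultures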; details: S. cerevisiae rad50 mutant strain, stronger effect = higher value
In short: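 Genetically defined yeast (rad50EPP+, DNA damage repair alteration) is grown with compound, and inhibition of growth is expressed relative to vehicle-treated controls.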

[15] = NCI Yeast Anticancer Drug Screen. Data for the rad50 strain (AID 155);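 note: 0% = growth of vehicle-only cultures of the same strain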; details: S. cerevisiae rad50 strain growth inhibition, stronger effect = higher value
In short: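 Cells are treated with compound, grown, and their growth is then scored against vehicle-only cultures of the same repair-deficient yeast strain.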

[16] = at 5.0 µM (retest, dose inferred, filed as 0.5)
[17] = at 50.0 µM (retest, dose inferred, filed as 5.0)

COc1ccc(S(=O)(=O)N/N=C\c2cc([N+](=O)[O-])cc(I)c2O)c(OC)c1OC
growth inhibition ([1]; at 100.0 µM): 83% (active) | growth inhibition ([2]; at 1.2 µM): -3% | growth inhibition ([2]; at 3.7 µM): 4% | growth inhibition ([2]; at 11.0 µM): 13% | growth inhibition ([2]; at 33.0 µM): 39% | growth inhibition ([2]; at 100.0 µM): 96% (active) | growth inhibition [3, 16]: 13% | growth inhibition [3, 17]: 74% (active) | growth inhibition ([3]; at 50.0 µM): 88.3% (active) | growth inhibition ([4]; at 1.2 µM): -6% | growth inhibition ([4]; at 3.7 µM): -10% | growth inhibition ([4]; at 11.0 µM): -8% | growth inhibition ([4]; at 33.0 µM): 18% | growth inhibition ([4]; at 100.0 µM): 93% (active) | growth inhibition [5, 16]: -8% | growth inhibition [5, 17]: 46% | growth inhibition ([5]; at 50.0 µM): 11.1% | growth inhibition ([6]; at 1.2 µM): -13% | growth inhibition ([6]; at 3.7 µM): -15% | growth inhibition [6, 16]: 1% | growth inhibition ([6]; at 11.0 µM): -5% | growth inhibition ([6]; at 33.0 µM): 15% | growth inhibition [6, 17]: 68% | growth inhibition ([6]; at 50.0 µM): 25.8% | growth inhibition ([6]; at 100.0 µM): 86% (active) | growth inhibition ([7]; at 1.2 µM): -7% | growth inhibition ([7]; at 3.7 µM): -7% | growth inhibition ([7]; at 11.0 µM): -6% | growth inhibition ([7]; at 33.0 µM): 15% | growth inhibition ([7]; at 100.0 µM): 93% (active) | growth inhibition ([8]; at 1.2 µM): 0% | growth inhibition ([8]; at 3.7 µM): -8% | growth inhibition ([8]; at 11.0 µM): 0% | growth inhibition ([8]; at 33.0 µM): 29% | growth inhibition ([8]; at 100.0 µM): 88% (active) | growth inhibition ([9]; at 1.2 µM): -5% | growth inhibition ([9]; at 3.7 µM): -8% | growth inhibition ([9]; at 11.0 µM): 9% | growth inhibition ([9]; at 33.0 µM): 45% | growth inhibition ([9]; at 100.0 µM): 97% (active) | growth inhibition [10, 16]: 15% | growth inhibition [10, 17]: 73% (active) | growth inhibition ([10]; at 50.0 µM): 85.5% (active) | growth inhibition ([11]; at 1.2 µM): -1% | growth inhibition ([11]; at 3.7 µM): 0% | growth inhibition ([11]; at 11.0 µM): 13% | growth inhibition ([11]; at 33.0 µM): 37% | growth inhibition ([11]; at 100.0 µM): 93% (active)

COc1ccc(/C=C2\SC(=S)N(C=C3C(=O)NC(=S)NC3=O)C2=O)cc1OC
growth inhibition ([12]; at 1.2 µM): 12% | growth inhibition ([12]; at 3.7 µM): 15% | growth inhibition ([12]; at 11.0 µM): 47% | growth inhibition ([12]; at 33.0 µM): 83% (active) | growth inhibition ([12]; at 100.0 µM): 89% (active) | growth inhibition ([13]; at 1.2 µM): 4% | growth inhibition ([13]; at 3.7 µM): 6% | growth inhibition ([13]; at 11.0 µM): 25% | growth inhibition ([13]; at 33.0 µM): 79% (active) | growth inhibition ([13]; at 100.0 µM): 94% (active) | growth inhibition ([14]; at 1.2 µM): 0% | growth inhibition ([14]; at 3.7 µM): 7% | growth inhibition ([14]; at 11.0 µM): 37% | growth inhibition ([14]; at 33.0 µM): 56% | growth inhibition ([14]; at 100.0 µM): 59% | growth inhibition ([15]; at 1.2 µM): 3% | growth inhibition ([15]; at 3.7 µM): 3% | growth inhibition [15, 16]: -2% | growth inhibition ([15]; at 11.0 µM): 37% | growth inhibition ([15]; at 33.0 µM): 80% (active) | growth inhibition [15, 17]: 65% | growth inhibition ([15]; at 50.0 µM): 49.8% | growth inhibition ([15]; at 100.0 µM): 88% (active) | growth inhibition ([1]; at 1.2 µM): 10% | growth inhibition ([1]; at 3.7 µM): 14% | growth inhibition [1, 16]: -16% | growth inhibition ([1]; at 11.0 µM): 58% | growth inhibition ([1]; at 33.0 µM): 91% (active) | growth inhibition [1, 17]: 75% (active) | growth inhibition ([1]; at 50.0 µM): 77.8% (active) | growth inhibition ([1]; at 100.0 µM): 93% (active) | growth inhibition ([2]; at 1.2 µM): 6% | growth inhibition ([2]; at 3.7 µM): 15% | growth inhibition ([2]; at 11.0 µM): 52% | growth inhibition ([2]; at 33.0 µM): 85% (active) | growth inhibition ([2]; at 100.0 µM): 92% (active) | growth inhibition [3, 16]: -6% | growth inhibition [3, 17]: 76% (active) | growth inhibition ([3]; at 50.0 µM): 85.8% (active) | growth inhibition ([4]; at 1.2 µM): -11% | growth inhibition ([4]; at 3.7 µM): -1% | growth inhibition ([4]; at 11.0 µM): 39% | growth inhibition ([4]; at 33.0 µM): 85% (active) | growth inhibition ([4]; at 100.0 µM): 90% (active) | growth inhibition [5, 16]: -25% | growth inhibition [5, 17]: 33% | growth inhibition ([5]; at 50.0 µM): 37.6% | growth inhibition ([6]; at 1.2 µM): 6% | growth inhibition ([6]; at 3.7 µM): 8% | growth inhibition [6, 16]: 3% | growth inhibition ([6]; at 11.0 µM): 33% | growth inhibition ([6]; at 33.0 µM): 60% | growth inhibition [6, 17]: -1% | growth inhibition ([6]; at 50.0 µM): 44.3% | growth inhibition ([6]; at 100.0 µM): 59% | growth inhibition ([7]; at 1.2 µM): 1% | growth inhibition ([7]; at 3.7 µM): 7% | growth inhibition ([7]; at 11.0 µM): 52% | growth inhibition ([7]; at 33.0 µM): 92% (active) | growth inhibition ([7]; at 100.0 µM): 95% (active) | growth inhibition ([8]; at 1.2 µM): 0% | growth inhibition ([8]; at 3.7 µM): 10% | growth inhibition ([8]; at 11.0 µM): 51% | growth inhibition ([8]; at 33.0 µM): 89% (active) | growth inhibition ([8]; at 100.0 µM): 89% (active) | growth inhibition ([9]; at 1.2 µM): 11% | growth inhibition ([9]; at 3.7 µM): 29% | growth inhibition ([9]; at 11.0 µM): 61% | growth inhibition ([9]; at 33.0 µM): 94% (active) | growth inhibition ([9]; at 100.0 µM): 93% (active) | growth inhibition [10, 16]: 7% | growth inhibition [10, 17]: 69% | growth inhibition ([10]; at 50.0 µM): 68.3% | growth inhibition ([11]; at 1.2 µM): 16% | growth inhibition ([11]; at 3.7 µM): 34% | growth inhibition ([11]; at 11.0 µM): 60% | growth inhibition ([11]; at 33.0 µM): 82% (active) | growth inhibition ([11]; at 100.0 µM): 89% (active)

— PubChem BioAssay (NCI)
